Structures are written as SMILES. Screen size: about 140,000 compounds; about 680 (0.49%) were called active. Shown is part of a subset that was picked to be rich in actives. Unmarked numbers belong to inactive results. No stated cut-off is given here; in the data, active means activation above about 5% (passing the limit was not always enough); inactive means the rest.

Sequence of Galanin receptor type 2 (Homo sapiens) (O43603 whole entry, looked up): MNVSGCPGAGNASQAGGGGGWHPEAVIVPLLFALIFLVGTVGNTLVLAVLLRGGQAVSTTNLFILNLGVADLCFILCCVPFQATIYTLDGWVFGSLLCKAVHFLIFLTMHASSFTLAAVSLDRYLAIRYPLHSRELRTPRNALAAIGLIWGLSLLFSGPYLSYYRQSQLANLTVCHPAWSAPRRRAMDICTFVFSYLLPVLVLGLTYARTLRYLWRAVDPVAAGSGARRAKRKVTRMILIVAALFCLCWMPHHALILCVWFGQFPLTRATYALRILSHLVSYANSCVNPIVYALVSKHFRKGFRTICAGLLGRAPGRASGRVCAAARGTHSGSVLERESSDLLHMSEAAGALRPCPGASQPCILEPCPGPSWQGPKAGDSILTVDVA

The experiment addresses Galanin receptor type 2 (Homo sapiens) (UniProt O43603). The experiment can be described thus: human galanin receptor 2 activators – cell-based, primary screen (AID 803).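 Further: 0% = vehicle buffer wells and 100% = reference agonist at full effect.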 Particulars: GALR2-expressing cells, agonist activation read-out; at 5.6 µM; stronger effect = higher value.
As for `CC1Cc2ccccc2N1C(=O)CSc1nnc(-c2ccc(S(=O)(=O)N3CCCC3)cc2)n1C` (stereo unspecified), the activation is -1.17%. To `Cc1ccc(S(=O)(=O)N2CCN(CC(=O)N/N=C/c3cc([N+](=O)[O-])ccc3Cl)CC2)cc1` belongs -0.78%. To `CN(C)S(=O)(=O)c1cccc(NC(=S)N/N=C/C(=O)c2ccccc2)c1` belongs 0.25%; to `Cc1ccc(C(C)NC(=O)Cn2nc(C)c([N+](=O)[O-])c2C)cc1` (stereo unspecified), -0.83%; to `Cc1cccn2c(=O)c3cc(C#N)c(=NC(=O)c4cccnc4)n(CC4CCCO4)c3nc12` (stereo unspecified), 7.52% (active). On to `C=CCn1c(CCNC(=O)c2cccs2)n[nH]c1=S`, for which the activation was -1.14%. To `OC(COCc1ccco1)CN1CCN(c2ccccc2)CC1` (stereo unspecified) belongs -1.72%; to `CC(=O)c1sc(N/N=C\c2ccc(C)cc2)nc1C`, 2.02%.

Regarding `Nc1nc(SCC(=O)NNc2c(Cl)cc(Cl)cc2Cl)n[nH]1`, the activation was -0.67%. With `COc1ccc(Nc2nc(N)nc(CSC(=S)N3CCC(C)CC3)n2)cc1`, the activation was 0.01%. To `COc1cccc(C(=O)c2cc3ccc(O)cc3oc2=O)c1` belongs 2.29%. As to `CC/C(C)=N/Nc1nc2sc3c(c2c(=O)[nH]1)CC(C)(C)OC3`, the activation was 25.2% (active). To `NCCCC[C@@H]1NC(=O)[C@H](CCC(=O)O)NC(=O)c2cc([N+](=O)[O-])cc(I)c2NCC[C@@H](C(N)=O)NC1=O` belongs -0.98%. For `COc1ccc(C(=O)n2nc(-c3ccc(C)cc3)nc2N)cc1OC`, the activation was -1.18%. To `COc1ccc(Cl)cc1C(=O)NCc1cn(C)nc1C` belongs -0.07%; to `O=C1N(c2ccc(Cl)cc2)C(c2ccc(Cl)cc2)N2CCCN12` (stereo unspecified), -0.59%; to `CNC(=S)N/N=C/c1cn(Cc2ccc(C)cc2)c2ccccc12`, -1.46%. To `O=C(Nc1cccc2ncccc12)c1ccc(-c2ccc(Cl)cc2Cl)o1` belongs -3.29%; to `COc1ccccc1C1SCCN1C(=O)c1ccc([N+](=O)[O-])cc1` (stereo unspecified), 0.57%. To `COc1ccc(-c2cc3ccc(OCc4nn[nH]n4)cc3oc2=O)cc1` belongs 0.01%. Take `COc1ccc(C2CC(c3ccccc3)=NN2C(=O)CSc2nccc(=O)[nH]2)cc1` (stereo unspecified): the activation was 0.01%. Turning to `CCCOc1ccc(C(=O)C(CCC(CNCC)C(=O)c2ccc(OCCC)cc2)CNCC)cc1` (stereo unspecified), the activation is 24.7% (active). The value for `COc1cc2c(cc1/C=C1/NC(=O)N(c3ccccc3)C1=O)OCO2` was 1.22%; that for `O=S(=O)(Nc1ccccn1)c1ccc(Oc2ccccc2)cc1` was -1.45%; that for `CCN(CC)c1nc(-c2ccccc2)cc(C(F)(F)F)c1C#N` was 14.6% (active). The value for `Cc1ccc2sc(NNC(=O)c3ccc4c(c3)OCCO4)nc2c1C` was -2.21%. The value for `CN(c1ccccc1)c1nc(N)c([N+](=O)[O-])c(NCc2ccco2)n1` was 1.08%; that for `CCCCNS(=O)(=O)c1ccc2nc(SCC(=O)Nc3cc(C)cc(C)c3)[nH]c2c1` was -1.87%; that for `CCOc1ccccc1NC(=O)CCc1ccc(C)o1` was -0.84%. As to `CCCCn1c(O)c(N=NC(=O)Cn2c(C(F)(F)F)nc3ccccc32)c2ccccc21`, the activation is -0.64%. The value for `COc1ccc(C(=O)OCC(=O)NC(=O)CCSc2ccccc2)cc1` was -1.93%; that for `CC(C)(C)SCCNC(=O)c1cccc([N+](=O)[O-])c1` was -0.73%. The value for `Cn1c(=O)c2c(nc(N3CCCCCC3)n2CC(=O)c2ccc(Br)cc2)n(C)c1=O` was -0.03%; that for `CC1(C)CC(=O)C=C(NCCCN2CCCC2=O)C1` was -3.74%; that for `CCOc1ccc2nc(NC(=O)c3cc([N+](=O)[O-])ccc3N3CCOCC3)sc2c1` was -0.53%. To `COC(=O)c1cc2nc(-c3ccccc3)cc(C(F)(F)F)n2n1` belongs -0.55%; to `O=C(CN1C2=NCCN2c2ccccc21)c1cccs1`, 0.13%; to `CCOC(=O)Cc1csc(NC(=O)Nc2ccccc2)n1`, -2.31%. In the case of `COc1ccc(NC(=S)SC)cc1OC`, the activation is -0.23%.

Turning to `CC(C)C(=O)Nc1cccc(NC(=O)c2ccc([N+](=O)[O-])cc2Cl)c1`, the activation was 7.57% (active).

On to `COc1cccc(/C=N/Nc2ncc(C(F)(F)F)cc2Cl)c1O`, for which the activation is 0.04%. On to `Cc1ccccc1N(C(=O)Cc1cccs1)C(C(=O)NC1CCCCC1)c1cn(C)nc1C` (stereo unspecified), for which the activation was -0.31%. Turning to `C=C(C)c1cccc(C(C)(C)NC(=O)NC2CCCC2)c1`, the activation is -1.16%. On to `CCc1nnc(NS(=O)(=O)c2ccc(N=Cc3c(C)[nH]n(-c4ccc(C)cc4)c3=O)cc2)s1`, for which the activation is -3.95%. To `COc1ccc(S(=O)(=O)NC(C)C(=O)Nc2cccc([N+](=O)[O-])c2)cc1` (stereo unspecified) belongs -0.92%. Turning to `CCOc1ccccc1N(CC(=O)Nc1ccccc1C(=O)OC)S(C)(=O)=O`, the activation was -0.26%. The value for `CCNS(=O)(=O)c1ccc(NC(=O)c2cncc(Br)c2)cc1` was -1.39%; that for `OC(COc1cccc2ccccc12)CN1CCN(c2ccccn2)CC1` (stereo unspecified) was 14.5% (active); that for `COc1ccc(C2CC(c3ccccc3)=NN2C(=O)c2ccc(Cl)c([N+](=O)[O-])c2)cc1` (stereo unspecified) was 4.95% (active).

As for `Cn1c(=O)oc2cc(S(=O)(=O)N3CCC(C(=O)Nc4ccc(OC(F)(F)F)cc4)CC3)ccc21`, the activation is 9.92% (active). `Cc1cccc2cc(CN(Cc3cccs3)C(c3nnnn3C3CCCC3)C(C)C)c(=O)[nH]c12` (stereo unspecified): the activation is -1.34%.

As to `Cc1ccccc1C(CC(=O)c1cccs1)C(C#N)C#N` (stereo unspecified), the activation was -0.23%. Take `OC(COc1cccc(OCC(O)CN2CCCC2)c1)CN1CCCC1` (stereo unspecified): the activation was -0.12%. To `CCOc1ccccc1C1C(C(=O)OC)=CN(C)C=C1C(=O)OC` belongs 10.7% (active). In the case of `Cc1cc(C)nc(-n2ncc3c2CC(c2ccc(C(C)C)cc2)CC3=O)n1` (stereo unspecified), the activation was 0.11%. As for `c1ccc2c(c1)CSc1sccc1C2=C1CCNCC1`, the activation was -2.25%. On to `CCc1ccc(-c2nn(-c3ccccc3)cc2CSC(=N)N)cc1`, for which the activation was 5.34% (active). To `Cn1c(=N)n(CC(O)c2ccccc2)c2ccccc21` (stereo unspecified) belongs -3.54%. The value for `O=C(O)CCC(=O)N(Cc1cccs1)Cc1cccs1` was 0.14%; that for `CN1OC(COC(=O)c2ccc(Cl)cc2)CC1c1ccccc1` (stereo unspecified) was -1.93%; that for `O=C1CC(NNc2ccccc2)C(=O)N1c1cccc(Cl)c1` (stereo unspecified) was -2.24%.

These data come from PubChem BioAssay AID803 (The Scripps Research Institute Molecular Screening Center, 2007).
